PfHsp90 yeast 2 = reduces growth (ATP signal) of yeast expressing P. falciparum Hsp90; S. cerevisiae expressing PfHsp90, BacTiter-Glo ATP, 48 h; yeast lacking PDR1 and PDR3 efflux regulators; inhibition, % at 9.4 µM; 310,000 tested, 0.32% active; AID 504621;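 active means every replicate shows inhibition above about 80%, whatever the replicate mean, limit read from the data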;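 further: 0% = DMSO neutral controls and 100% = 20 µM radicicol positive controls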
NALP1 inh = blocks the NALP1 inflammasome reconstituted in yeast; S. cerevisiae NALP1/ASC/caspase-1 growth, X-gal OD620, 72 h; inhibition, % at 10 µM; 280,000 tested, 0.61% active; in the data active means inhibition mostly above about 24%, no sharp cut-off; inactive means mostly below about 32%
TIM10 inh = growth inhibitors of TIM10 yeast strain | 330,000 tested, 1.4% active | S. cerevisiae TIM10 strain growth, BacTiter-Glo luminescence, 24 h | inhibition, % at 10 µM;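 active means inhibition of 40% or more at the single tested concentration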;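 further: wild-type TIM10 isogenic control strain grown at permissive 25 °C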
tim23-1 inh = tim23-1 yeast growth inhibition; S. cerevisiae tim23-1 growth, BacTiter-Glo luminescence, 24 h; inhibition, % at 20 µM; 330,000 tested, 1.3% active;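 active means growth inhibition of the mutant yeast at or above 50%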;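 further: temperature-sensitive mutant grown at 25 °C; plate controls were DMSO-treated mutant yeast for no effect and medium wells lacking yeast for full effect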
SKKanGAS inh = blocks kanamycin growth of S. pyogenes SKKanGAS strain; BacTiter-Glo, 6 h; inhibition, % at 7.5 µM; 300,000 tested, 1.3% active; AID 1662;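 active means mean replicate score, as percent of positive control median, at least 50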;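 further: strain carries kanamycin resistance gene driven by streptokinase promoter and grows in 40 µg/ml kanamycin; loss of luminescence reflects streptokinase promoter inhibition or plain growth inhibition; 0% = median of DMSO wells and 100% = positive control at its reference dose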
tim10-1 inh = inhibits growth of tim10-1 mutant yeast; 330,000 tested, 2.2% active; AID 463190; inhibition, % at 20 µM; S. cerevisiae tim10-1 ts strain growth, BacTiter-Glo, 24 h;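 active means inhibition of at least 40%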;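 further: mutant grown at 25 °C; 0% = DMSO wells with yeast and 100% = wells holding no yeast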
tim23-1 confirm = confirmation of tim23-1 mutant yeast growth inhibitors; shares compounds with tim23-1 inh; S. cerevisiae tim23-1 growth, BacTiter-Glo luminescence, 24 h; inhibition, % at 20 µM; 4,400 tested, 83% active;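 active means inhibition above about 39% in either of two replicate wells at 20 µM, limit read from the data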;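 further: temperature-sensitive tim23-1 mutant grown at 25 °C; 0% = DMSO wells with yeast and 100% = medium wells without yeast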
An asterisk follows results filed as active; · = no result given. Sampled rows, rich in hits. Any-hit rate of the full collection: about 4.8%.

SMILES	PfHsp90 yeast 2	NALP1 inh	TIM10 inh	tim23-1 inh	SKKanGAS inh	tim10-1 inh	tim23-1 confirm
Cc1nc2cc(-c3ccccc3)sc2c(=O)n1N	56.4	-1.3	32.5	51.1*	63.0*	36.1	52.8*
CCNS(=O)(=O)c1ccc(CCC(=O)N2CCOCC2)cc1	0.0	8.4	-0.7	2.7	-3.3	-8.6	·
COc1cc(C(=O)Nc2ccncc2)cc(OC)c1OC	-0.8	4.1	-1.0	-1.2	-4.2	2.3	·
C=CCn1c(SCc2cc(=O)n3ccsc3n2)nc2cc(Cl)ccc2c1=O	42.0	0.6	28.9	55.4*	-0.6	26.9	58.5*
O=C(N/N=C/c1cc([N+](=O)[O-])ccc1O)C12CC3CC(CC(C3)C1)C2	-13.6	5.9	23.0	1.8	0.0	9.2	·
C#CCOCCOCCOCCNc1nc(N2CCN(C(=O)CCCCCCCCCCNC(=O)[C@H]([C@@H](C)CC)n3cc(CCCCN=C(N)N)nn3)CC2)nc(N2CCN(C(=O)CCCCCCCCCCNC(=O)[C@H](CCCCN)n3cc(C[C@@H](C)CC)nn3)CC2)n1	·	·	17.6	52.1*	·	25.9	44.7*
COc1ccc(/C=C/C(=O)Nc2nnc(C(C)C)s2)cc1OC	·	·	6.1	3.0	-2.6	11.1	·
COc1cccc(C(=O)NNC(=O)C(=O)Nc2cccc(Cl)c2C)c1	-23.0	-10.4	-15.6	1.4	26.8	-13.8	·
CSc1ccccc1NC(=S)NC1CCCC1	9.9	9.6	9.0	16.9	14.8	22.1	·
COc1cccc2sc3cc(NCc4ccc5c(c4)OCO5)ccc3c(=O)c12	0.4	·	16.7	67.8*	·	-32.7	56.1*
CC1CC(=O)Nc2ccccc2N1C(=O)Cn1cnc2ccc(Br)cc2c1=O (stereo unspecified)	-62.3	·	-1.3	4.6	·	0.2	·
CCOc1cc(-c2nc3ccccc3s2)ccc1O	-32.1	14.2	26.8	58.8*	-5.6	35.2	36.6
Cc1n[nH]c(C)c1N=Nc1ccc(Br)cc1	27.1	0.8	27.7	62.3*	28.9	-36.3	24.9
O=[N+]([O-])c1nn(-c2ccc3c(c2)OCCO3)n(O)c1=Nc1ccccc1	-91.1	-36.9	4.8	53.1*	2.3	36.3	23.4
CCOc1ccc(N(CC(=O)N2CCN(c3ccccc3F)CC2)S(=O)(=O)c2c(C)noc2C)cc1	4.9	8.6	11.6	7.2	0.5	13.7	·
Cc1ccc(C(=O)n2nc(C#N)c(C#N)c2N)cc1	10.0	·	6.6	7.8	6.0	-17.3	·
CC(C)(C)N1C(=O)c2ccc(C(=O)Nc3nccs3)cc2C1=O	-1.7	2.9	7.9	57.6*	-3.9	4.7	58.8*
COc1cccc(N2C(=O)CN(Cc3ccc(OC)c(OC)c3)C2=S)c1	-6.1	16.8	10.5	30.8	-2.0	37.8	·
Cc1ccc2c(c1)C(=O)C(=O)N2Cc1ccc(Br)cc1	12.8	·	39.3	68.1*	·	36.0	1.2
O=C1Nc2ccccc2N(O)N1c1cc(-c2ccc(Cl)cc2)[nH]n1	-20.2	-2.7	1.9	6.2	4.7	5.9	·
Cc1cccc(C(C)C)c1NC(=O)CSc1ncnc2[nH]ncc12	-33.3	·	8.9	12.3	·	12.2	·
CC(=O)NCCn1c(SCc2ccccc2C)nc2ccccc2c1=O	26.2	4.4	13.3	33.9	4.1	22.0	·
O=C(/C=C/c1cccnc1)c1ccccc1O	-35.1	-3.8	-4.1	51.5*	1.6	35.8	50.5*
CCC(=O)Nc1cccc(C(=O)c2ccccc2)c1	5.9	21.2	5.1	12.6	-11.4	-1.1	·
CCn1c(SCC(=O)Nc2oc(C)c3c(C)n[nH]c(=O)c23)nc2sc(C)c(C)c2c1=O	-25.2	·	29.1	55.3*	-2.7	30.3	7.5
SMILES	PfHsp90 yeast 2	NALP1 inh	TIM10 inh	tim23-1 inh	SKKanGAS inh	tim10-1 inh	tim23-1 confirm
CCOc1ccc(OCCSc2nc3ccccc3[nH]2)cc1	-17.5	-42.3	26.4	60.1*	-11.0	15.7	31.9
CCOC(=O)c1cccc2c1-c1ccccc1/C2=N/O	-64.7	-1.0	32.8	71.5*	-5.1	13.2	54.1*
CC(C)CC(c1nnnn1C1CCCC1)N1CCN(C(=O)c2ccco2)CC1 (stereo unspecified)	0.5	-3.6	1.2	29.2	2.2	18.1	·
Cc1cc(=O)oc2cc(Oc3ccc([N+](=O)[O-])cc3[N+](=O)[O-])ccc12	-23.6	3.9	30.2	54.9*	-1.0	21.2	42.8*
COc1ccc(/C=N\NC(=O)/C(=C\Nc2nccc(C)n2)NC(=O)c2ccccc2)cc1	-10.0	14.6	-6.5	-1.2	-0.6	10.1	·
O=C(CCl)Nc1cn(-c2ccccc2)nc1-c1ccc(F)cc1	·	6.9	11.6	60.6*	-0.6	27.6	31.6
COc1ccc(OC)c(NC(=O)c2nc(S(=O)(=O)Cc3ccccc3)ncc2Cl)c1	100.5*	-8.0	34.3	73.1*	-11.8	11.0	-42.8
O=C(NCCc1ccc(F)cc1)c1ccc2c(=O)n3c(nc2c1)CCC3	-4.5	·	7.4	0.3	0.0	4.0	·
O=C(CCNC(=O)C1CCN(S(=O)(=O)c2ccc(F)cc2)CC1)Nc1nccs1	-11.1	12.8	-1.8	3.3	-3.5	7.3	·
COc1ccc(OC)c(-c2csc(NC(=O)Cc3ccccc3F)n2)c1	-31.0	21.1	12.7	51.0*	0.5	14.7	46.4*
Cc1ccccc1S(=O)(=O)N1[C@@H](c2ccc(Cl)cc2)C(C(=O)O)=CC[C@H]1c1ccc(Cl)cc1	-13.4	·	11.0	28.4	·	16.6	·
CCCCn1c(N)c(N(CCOC)C(=O)c2ccc3c(c2)C(=O)N(c2ccccc2Cl)C3=O)c(=O)[nH]c1=O	13.3	·	4.5	-5.8	·	-9.4	·
COc1ccc(/C=C2\CC/C(=C\c3ccc(OC)c(OC)c3)C2=O)cc1OC	-2.6	24.2	28.8	30.8	5.6	19.2	·
CN1CCN(CCCNCc2cn(CCC#N)c3ccccc23)CC1	25.8	7.9	-186.0	-142.4	4.1	-170.2	·
Fc1ccc(NCc2ccccc2F)cc1Cl	8.6	12.2	10.2	19.3	2.4	10.5	·
Cc1ccc2c(c1)C(=O)C(=O)N2CCCOc1ccccc1C	-13.0	4.4	18.0	22.0	-11.6	10.0	·
Cc1ccc(NC(=O)NC2CCCCCCC2)cc1C	-14.4	0.7	-1.8	20.0	·	3.0	·
CC(C)(C)c1ccc(-c2nc(C=O)c3ccccn23)cc1	·	-14.2	38.1	52.4*	0.4	33.4	49.5*
COC(=O)c1ccccc1NC(=O)c1sc(N)nc1C	-0.5	38.1	-13.2	-8.3	·	14.3	·
C=CCn1c(SCc2cc(=O)n3ccsc3n2)nc2ccccc2c1=O	-62.8	7.2	5.2	51.3*	5.1	10.8	56.1*
C=CCOc1nc2c(c(=O)n(C)c(=O)n2C)n1Cc1ccccc1	-6.0	15.1	10.7	25.3	-21.7	3.7	·
COc1ccc(/C=C/C(=O)Nc2ccccc2)cc1OC	17.9	21.0	14.7	40.4	-8.0	-33.4	·
Cc1ccc(CN2C(=O)C(=O)c3cc(C)ccc32)cc1	9.2	·	25.3	78.5*	·	15.5	84.0*
O=C(O)c1cc2c([nH]c1=O)CCCC2	-3.5	-0.3	-10.8	1.4	1.7	5.1	·
COc1cccc(NC(=S)Nc2cc(C(=O)O)ccc2N2CC3CC(C2)c2cccc(=O)n2C3)c1 (stereo unspecified)	-24.7	-2.4	1.6	4.7	13.1	11.9	·
Cc1ccc(-c2nnc(N3CCCCC3)c3ccccc23)cc1	11.6	15.8	35.8	53.9*	-1.4	38.4	53.1*
